Laboratory results published in PubChem BioAssay AID540299 (ICCB-Longwood Screening Facility, Harvard Medical School, 2011).
Values joined by “and” are separate entries in the source; they are usually repeats but may differ in a detail not shown here. Equal entries are not always repeated. Hit rate of the full screen: of about 100,000 compounds, about 440 (0.44%) were called active. Cut-off read from the data, not from the text of the source: active = inhibition above about 21% (passing the limit was not always enough); inactive = the rest. Only a selection was taken, and actives are over-represented in it overall. Some structures have more than one record in an assay (separate samples or runs), and their calls can disagree.

Target: 1,4-dihydroxy-2-naphthoyl-CoA synthase (Mycobacterium tuberculosis (strain ATCC 25618 / H37Rv)) (UniProt P9WNP5)
Sequence (P9WNP5 whole entry, looked up): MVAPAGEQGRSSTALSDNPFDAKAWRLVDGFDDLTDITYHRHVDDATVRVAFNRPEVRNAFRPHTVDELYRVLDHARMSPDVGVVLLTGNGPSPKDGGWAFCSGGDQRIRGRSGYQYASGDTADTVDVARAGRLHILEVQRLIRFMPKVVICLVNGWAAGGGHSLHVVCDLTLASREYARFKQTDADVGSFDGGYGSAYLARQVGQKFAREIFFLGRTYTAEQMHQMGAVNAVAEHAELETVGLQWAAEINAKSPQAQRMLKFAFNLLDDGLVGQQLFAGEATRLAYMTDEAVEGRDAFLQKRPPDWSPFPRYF
Experiment: M. tuberculosis MenB inhibitors, primary screen, biochemical, absorbance (AID 540299)
Details: MenB enzyme assay, absorbance read-out; stronger effect = higher value; concentration not given here

Structure (SMILES) | inhibition
O=C(COc1ncnc2c1cnn2-c1ccccc1)N1CCc2ccccc21 | -28.4% (inactive)
CCNS(=O)(=O)c1ccc(-c2cc(C)no2)s1 | -3.52% (inactive)
O=C(O)CC(c1ccccc1)c1cc(Cl)ccc1O (stereo not drawn) | 2.19% (inactive)
N#CSc1ccc(N2CCCCC2)cc1 | -10.6% (inactive)
c1cc(-c2nn[nH]n2)ccc1CN1CCCCC1 | -0.56% (inactive)
O=C1NC(c2cccc(F)c2)=N/C1=C/c1cc2c(cc1Cl)OCO2 | -89% (inactive)
O=C(O)CSc1nnc(COc2ccc(Cl)cc2)n1-c1ccc(Br)cc1 | -31.3% (inactive)
CCN1C(=O)C2C(c3cccs3)NC(C)(C(=O)OC)C2C1=O (stereo not drawn) | 15.1% (inactive)
CCCC(=O)N1CCN(c2ccc(NC(=O)c3cccc(C)c3OC)cc2Cl)CC1 | -14.8% (inactive)
O=C(Cn1cnc2ccccc2c1=O)NCCSCc1ccco1 | -21.3% (inactive)
N#Cc1cc(Cl)c2c(c1)OCCO2 | -39.8% (inactive)
Cc1cccc(COC(=O)Nc2ccc(N3CCCCC3)cc2)c1 | -13.2% (inactive)
O=C1CC2NCCc3cccc1c32 (stereo not drawn) | -9.34% (inactive)
O=C(COC(=O)Cn1[nH]c(=O)c2ccccc2c1=O)Nc1ncc(Cl)cc1Cl | 1.74% (inactive)
COc1cccc2c1C(=O)C1C(O)=C3C(=C(O)C1C2=O)C[C@@](O)(C(=O)CO)C[C@@H]3OC1CC(N)C(O)C(C)O1 (stereo partly drawn) | 4.12% (inactive)
COc1ccccc1OCC(O)CN1CCOCC1 (stereo not drawn) | 34.9% (active)
COc1ccc2nc(SC)[nH]c2c1 | 0.13% (inactive)
Clc1ncn(CCOc2ccccc2)c1Cl | 3.99% (inactive)
COc1cc(S(=O)(=O)N2CCCCC2)ccc1N=Cc1c(C)[nH]n(-c2ccccc2)c1=O | -6.35% (inactive)
CC(C)[C@H](NC(N)=O)C(=O)Nc1ccc(Cl)c(Cl)c1 | -13.2% (inactive)
Oc1ccc(-n2cccc2)cc1 | -10.9% (inactive)
Cc1cccc(/N=c2\scc(-c3ccco3)n2-c2ccccc2)n1 | -26.2% (inactive)
COc1cc(C(=O)Nc2ccc3nc(N4CCN(c5ncccn5)CC4)cc(C)c3c2)cc(OC)c1OC | 2.12% (inactive)
O=C(O)c1ccc2[nH]c(=O)c(=O)[nH]c2c1 | 6.67% (inactive) and 1.98% (inactive)
CCN(CC)Cc1cc(C(=O)O)co1 | 31.6% (active)

Structure (SMILES) | inhibition
CCOC(=O)c1[nH]cnc1C(=O)NC1CCCCC1 | -17.9% (inactive)
CC(C)(C)CNC(=S)NN | -27.8% (inactive)
CC1CCCCN1CC(=O)Nc1cc(C(C)(C)C)nn1-c1ccccc1 (stereo not drawn) | 7.46% (inactive)
CCN1C(=O)C(C(=O)NC(C)c2ccccc2)C2CC1(C)Oc1ccccc12 (stereo not drawn) | 25.7% (inactive)
COc1cc(CNC(=O)c2ccc(N(C)C)cc2)cc(OC)c1OC | -9.81% (inactive)
COc1ccc(C2NNC(=S)S2)cc1 (stereo not drawn) | 1.67% (inactive)
O=C(O)C1CCCN(C(=O)c2cnn(-c3ccccc3)c2-n2cccc2)C1 (stereo not drawn) | 1.1% (inactive)
Cc1cc(C(=O)N2CCCC2)on1 | -1.16% (inactive)
CN1C(=O)C(C(=O)O)C2CC1Oc1ccccc12 (stereo not drawn) | 34.4% (active)
CCOC(=O)C1(Cc2ccc(O)cc2)NC(c2ccccc2F)C2C(=O)N(C)C(=O)C21 (stereo not drawn) | -10.9% (inactive)
CC(C)c1ccc(S(=O)(=O)N2CCN(S(=O)(=O)c3ccc(C(C)C)cc3)C(C)C2)cc1 (stereo not drawn) | -17.6% (inactive)
O=C(COn1nnc2ccccc21)N1CCC(Cc2ccccc2)CC1 | -32.5% (inactive)
COc1ccccc1CNCCN1CCOCC1 | 38.3% (active)
O=C(O)C1CC=CCC1C(=O)NCCc1ccccc1 (stereo not drawn) | 36% (active)
Clc1cccc(Nc2nnc(-c3ccc(Br)cc3)o2)c1 | 1.27% (inactive)
O=S(=O)(NCCc1ccccc1)c1ccccc1 | 10.7% (inactive)
COc1ccc(-c2nn(C)c3ccccc23)cc1 | 4.51% (inactive)
O=C(On1c(-c2ccccc2)nc2ccccc2c1=O)c1cccc(C(F)(F)F)c1 | 11.4% (inactive)
CCCNC(=O)c1cc(C(C)C)on1 | -9.37% (inactive)
CCCc1ccc(OCCNC(C)=O)c(OC)c1 | 11.5% (inactive)
COc1cccc(-c2noc(NCCN3CCOCC3)n2)c1 | -12.4% (inactive)
Cc1ccc2oc(=O)c3cnn(CC(=O)n4c(C)cc5ccccc54)c3c2c1 | -3.43% (inactive)
CC1(C)CC(=O)C2=C(C1)N=C1SCCC(=O)N1C2c1ccc(Br)cc1 (stereo not drawn) | -1.14% (inactive)
Cc1ccccc1NC(=O)COC(=O)c1ccccc1 | 4.34% (inactive)
O=C(c1cccs1)N1CCCn2c(SCc3ccccc3Cl)nnc21 | -21.4% (inactive)

Structure (SMILES) | inhibition
CCOC(=O)CCSc1ccccn1 | -3.2% (inactive)
COc1ccc(-c2nc3sc(-c4ccc(OC)cc4)nc3s2)cc1 | 26.2% (active)
CC(Sc1nnnn1C)C(=O)C12CC3CC(CC(C3)C1)C2 (stereo not drawn) | -36% (inactive)
O=C(CCn1c(=O)c2cccn2c2ccc(F)cc21)NC1CCCCC1 | -14.7% (inactive)
O=C(O)/C(=C/C(=O)c1ccc(F)cc1)Nc1ccc2[nH]c(=O)[nH]c2c1 | -9.19% (inactive)
Cc1cc(C)nc(N2CCCC(C)C2)n1 (stereo not drawn) | -26.5% (inactive)
COC(=O)c1ccc(NC(=O)C(C(C)C)N2C(=O)c3ccccc3C2=O)cc1 (stereo not drawn) | 0.235% (inactive)
COc1ccc(-c2noc(CC(=O)N(C(C)C)C3CCCCC3)n2)cc1 | -38.9% (inactive)
Cc1ccc2[nH]c(=O)c(C(c3nnnn3C3CCCC3)N(C)C3CCCCC3)cc2c1 (stereo not drawn) | 3.2% (inactive)
O=C(c1ccco1)N1CCCCCCC1 | 1.17% (inactive)
CCOC(=O)c1cnc2cc(C(F)(F)F)ccc2c1N1CCCCCC1 | -32.7% (inactive)
O=c1c(O)coc(CO)c1C(Nc1ccccn1)c1ccccc1O (stereo not drawn) | -8.94% (inactive)
CCn1nnnc1SCC(=O)c1ccc(C)cc1C | 33.1% (active)
C1CCC(NC2CCCC2)C1 | -21.1% (inactive)
Cc1ccccc1Cn1nnc(-c2ccncc2)n1 | -48.5% (inactive)
CC(Sc1nnc(COc2ccccc2)n1-c1ccccc1)C(=O)O (stereo not drawn) | 44.3% (active)
CC1CCCCN1C(=O)c1ccc2ccccc2n1 (stereo not drawn) | -16.5% (inactive)
O=C(Cn1c(=O)oc2ccccc21)N(Cc1ccco1)CC1CCCO1 (stereo not drawn) | 2.87% (inactive)
C/[N+]([O-])=C\c1ccc(-c2ccccc2)cc1 | -18.5% (inactive)
COCC(=O)N(CCc1ccccc1)Cc1cc2cccc(C)c2n2nnnc12 | 5.43% (inactive)
Cn1c(=O)c(=O)n(C)c2cc(N3CCCCC3)c(NS(=O)(=O)c3ccc(Br)s3)cc21 | -15.3% (inactive)
C/C(=C\C(=O)c1ccccc1)Nc1cccc(O)c1 | -47% (inactive)
CCCC1(C(=O)OC)NC(c2ccco2)C2C(=O)N(C)C(=O)C21 (stereo not drawn) | 29.6% (active)
CC1CC(C)CN(C(=O)COC(=O)c2ccccc2NC(=O)c2ccco2)C1 (stereo not drawn) | 9.45% (inactive)
Cc1ccc2c(c1)c1c3n2CCN(C2CCO2)C3CCC1 (stereo not drawn) | -8.76% (inactive)

Structure (SMILES) | inhibition
CCc1ccc2[nH]c(=O)c(CN(Cc3ccco3)C(=O)c3ccccc3)cc2c1 | -39% (inactive)
Cc1nnc(NC(=O)CSc2nnc(CNC(=O)c3ccccc3F)n2C)s1 | 27.8% (inactive)
CCO/C=N/c1c(C(=O)OCC)c2nc3ccccc3nc2n1Cc1ccccc1 | -29.7% (inactive)
CC1CN(C(=O)COC(=O)c2c(F)cccc2F)CC(C)O1 (stereo not drawn) | -14.9% (inactive)
COc1ccc(CNCC(O)c2nnn(C)n2)cc1OC (stereo not drawn) | -32.7% (inactive)
NCCN1C(=O)S/C(=C/c2cccs2)C1=O | -14.2% (inactive)
COc1ccc(Cc2nnc3n2N=C(N)CS3)cc1 | 8.07% (inactive)
O=C(OCc1ccc(-c2cc(C(F)(F)F)cc(C(F)(F)F)c2)o1)c1ccc2c(c1)CCO2 | -6.53% (inactive)
C=CCSc1nnc(NC(=O)CSc2nc(C)cc(=O)[nH]2)s1 | -17% (inactive)
N#Cc1nc(NC(=O)c2cc(-c3cccs3)nc3ccccc23)[nH]c1C#N | -0.59% (inactive)
COC(=O)c1ccccc1S(=O)(=O)N1CCC(C(=O)OCC(=O)Nc2ccccc2F)CC1 | -9.07% (inactive)
COc1ccc(S(=O)(=O)N(C)C)cc1 | -20.5% (inactive)
O=S(=O)(c1cccs1)N(c1ccccc1)C(F)F | 9.14% (inactive)
CCN(c1ccccc1)S(=O)(=O)c1cccc(C(=O)O)c1 | -9.9% (inactive)
O=CN/N=C/c1cn(-c2cccs2)nc1-c1ccccc1 | -3.73% (inactive)
CCc1ccc(-c2nnn(Cc3nn[nH]n3)n2)cc1 | 42.6% (active)
Cc1ccc(NC(=O)c2nc[nH]c2C(=O)N2CCCCC2)c(C(=O)c2ccccc2)c1 | 39.3% (active) and -17.8% (inactive)
CCCCn1c(N)c(N2CCOCC2)c(=O)n(CC(=O)NCCc2ccccc2)c1=O | 2.85% (inactive)
COc1ccc(OCCOc2cccc(N)c2)cc1 | -98.6% (inactive)
N#CC1=C(N)/C(=C\c2ccc(Cl)c(Cl)c2)SC1=N | -31% (inactive)
CN(Cc1cccc(Cl)c1Cl)CC(O)COCc1ccccc1 (stereo not drawn) | -5.12% (inactive)
CC(C)c1cc(C(=O)O)on1 | 31.1% (active)
CCCC(CCC)C(=O)Nc1ccc(NC(=O)c2ccco2)cc1 | 34.4% (active)
